# Laboratory results published in ChEMBL document CHEMBL3988442, “University of Dundee, Small-Polar-MMV Screening Library” (2021).
# Hit rate of the full screen: of about 48,000 compounds, about 13,000 (27%) showed an effect of 50% or more. This is one part of the list.
# System: Wolbachia pipientis
# Assay: Anti-Wolbachia Cell-Based Screen
# Type: functional
# Set-up: scale not given: in the data most compounds retested in dose-response had high values
# Conditions: 5 µM
row,Compound,Percent Effect [%]
1,Cn1cnc2c1C(C(=O)N1CCCC1)N(S(C)(=O)=O)CC2 (stereo not drawn),3.413
2,COc1cc(-c2n[nH]c(CN)n2)cc(OC)c1OC,105.2
3,CCCC(=O)N(C)Cc1cccc(OC(C)C)c1,0.3075
4,Cc1cnn(CC2CN(CC(=O)Nc3nnc(C)s3)CCO2)c1 (stereo not drawn),-4.997
5,O=C(NCc1cccnc1)[C@@H]1C[C@H]2[C@H](CCN2c2ncc(F)cn2)O1.O=C(O)C(F)(F)F.O=C(O)C(F)(F)F,-1.497
6,O=C(NC[C@H]1OC[C@@H]2CCN(Cc3ccco3)C[C@@H]21)c1ccnnc1.O=C(O)C(F)(F)F,121
7,CCOC(=O)COc1ccc(C(C)=O)c(O)c1,95.41
8,CCCc1cc(C(=O)N2Cc3ccccc3C2)[nH]n1,5.853
9,Cc1ccc(CC(=O)N2Cc3nccn3CC(CN(C)C)C2)cc1.O=C(O)C(F)(F)F (stereo not drawn),14
10,COCCN(Cc1ccc(F)cc1Cl)C(=O)c1cc[n+]([O-])cc1,-5.927
11,NC(=O)CSc1ccccc1NCc1nc(Cc2ccccc2)no1,-16.37
12,CCn1cc(CN2CCC(CCC(=O)Nc3ccccc3Cl)CC2)cn1,5.103
13,COc1ccc(NC(=O)N(C)Cc2ccc(Br)o2)cn1,12.08
14,CCCN1CC2(CCN(c3cc(C4CC4)ncn3)CC2)CC1C(=O)O (stereo not drawn),-4.033
15,CCOc1cccc2c1OCC(C(=O)NS(=O)(=O)c1ccc(Cl)s1)=C2,108.5
16,Cc1ccccc1N1CCN(C(=O)c2ncc(F)cc2F)C(C)C1 (stereo not drawn),9.425
17,CCCC1(CNCc2ncc[nH]2)CCC1,-4.212
18,CC(C)NCc1cc2n(n1)CCN(C1CCCCC1)C2,-9.171
19,COc1ccc(CN(C(=O)C2CCCOC2)c2ccncc2)cc1 (stereo not drawn),-5.222
20,Fc1cc(CN2CCOC3(CCOCC3)C2)ccc1Cl,8.168
21,O=C(O)C(F)(F)F.O=C1C[C@@H]2[C@H](CCN2Cc2ccco2)N1c1ccsc1,5.007

row,Compound,Percent Effect [%]
1,CCN(CC)c1ccc2ccc(C(=O)NC3CC3)cn12,-16.69
2,CNc1nc(C)cc(NC2CCCN(C3Cc4ccccc4C3)C2)n1 (stereo not drawn),43.21
3,CC1=N[C@@]2(CC[C@@H]3CN(CC(C)C)C[C@@H]32)C(=O)N1C.O=C(O)C(F)(F)F,8.258
4,O=S1(=O)CCC(n2cc(CNCC3(c4ccccc4)CC3)cn2)C1 (stereo not drawn),4.552
5,CN(Cc1cc(C2CC2)[nH]n1)C(=O)c1ccccc1C1CCNC1 (stereo not drawn),6.983
6,CC(=O)N1CC2(CCN(C(=O)CO)CC2)c2cc(C)ccc21,-15.84
7,Cc1ccoc1C(=O)N1CCO[C@H]2[C@H](OCCN(C)C)CC[C@@H]21.O=C(O)C(F)(F)F,-19.8
8,CN(Cc1ccccc1-n1cccn1)C[C@@H]1CCCN2CCCC[C@H]12,-7.431
9,Cc1ccc(C)c(N2CCN(CC3(O)CCNC3)CC2)c1 (stereo not drawn),-4.262
10,NC(=O)c1cnc(NC(=O)CCc2ccco2)c(Cl)c1,-8.08
11,COCCN(Cc1ccc(F)cc1Cl)C(=O)c1csnn1,2.289
12,COCCN(C)CCN1CC2(CCN(C3CCCCC3)CC2)OC1=O,5.41
13,CCc1ncnc(N2CCOCC2C(N)=O)c1F (stereo not drawn),114.1
14,CSc1ccc(C(=O)C2CCCN(C(=O)Cn3cnnn3)C2)cc1 (stereo not drawn),-23.42
15,CCS(=O)(=O)NCCNc1cc(-n2cccc2)ncn1,9.537
16,Cn1cc(CN2CCn3c(CNC(=O)c4cccn4C)cnc3C2)cn1.O=C(O)C(F)(F)F,-0.1323
17,Cc1cc(-c2nc(C3(NC(=O)OC(C)(C)C)CCC3)no2)on1,26.17
18,O=C(O)C(F)(F)F.O=C([C@H]1CN(Cc2ccoc2)C[C@H]2OCC[C@@H]12)N1CCCCO1,-7.154
19,COc1ccc2c(c1)OCC(Cc1cnccc1N)C2 (stereo not drawn),13.35
20,CN(CC1CC1)c1ccc2ccc(C(=O)NCCc3ccccc3)cn12,99.05
21,COCCSc1ccc(-n2ccnc2)nn1,19.88

row,Compound,Percent Effect [%]
1,CO[C@H]1CCN(S(=O)(=O)c2cn(C)cn2)[C@H]1Cc1ccncc1,-4.113
2,CN1[C@H](Cn2cncn2)C[C@@H]2CN(C3CCOCC3)CC[C@@H]21.O=C(O)C(F)(F)F.O=C(O)C(F)(F)F,8.742
3,COc1ccc2nnc(CCCC(=O)NCc3cccn3C)n2n1,11.78
4,CC(C)(C)OCCN(Cc1cccc(O)c1)C1CCC(O)CC1 (stereo not drawn),-0.1894
5,Cc1cc(C(F)(F)F)nc(CCNC(C)Cn2nc(C)cc2C)n1 (stereo not drawn),119.2
6,Cc1nc(C)n(CC(=O)N2CCCC(c3nc(C)n4c(C)csc34)C2)n1 (stereo not drawn),71.32
7,N#CCCCn1cnc2c(F)cc(Br)cc2c1=O,100.3
8,Cc1cc(F)ccc1OC1(C(=O)O)CCN(Cc2nccn2C)CC1,-12.18
9,CCOCc1nc2c(c(NCc3cc(C)on3)n1)CCN(C(C)=O)CC2,-0.7778
10,COc1cccc(CN2CCN(c3cccc(C(C)C)n3)CC2)c1F,77.06
11,COCCN1CCn2cc(CNC(=O)C3CCC3)nc2C1,-2.168
12,CC(C)n1c(=O)c2ccccc2n(CCN(C)C)c1=O.Cl,91.55
13,Cc1ccccc1CNC(=O)Cc1c(C)nc2cc(=O)[nH]n2c1C,1.807
14,Cn1cncc1CN1CC[C@](C)(O)[C@@H](Oc2cccc(F)c2)C1,104.7
15,CCc1csc(C2CCCN(C(=O)c3ccco3)C2)n1 (stereo not drawn),94.24
16,Cc1nc2c(c(C)c1CC(=O)Nc1ccccc1F)c(=O)[nH]n2C,-18.93
17,Cc1cnn(CC(C)NCc2ccc(OCc3ccncc3)cc2)c1 (stereo not drawn),2.463
18,COc1ccc(-c2nc(C(=O)NCC3CCOC3)cs2)cc1OC (stereo not drawn),119.6
19,COc1ccc(S(=O)(=O)NC(=O)COC2CCCC2)cc1,110.1
20,Cc1sc(-c2ccco2)nc1C(=O)N1CCCC1Cn1cccn1 (stereo not drawn),99.48
21,CCc1ccc(CNc2cc(N3CCCC3CO)ncn2)s1 (stereo not drawn),110.8
